In PubChem BioAssay AID2073 (Sanford-Burnham Center for Chemical Genomics, 2009):
Hit rate of the full screen: of about 290,000 compounds, about 570 (0.2%) were called active. Another 1% or so got no clear call; they are omitted. Rule as the data show it: active = inhibition mostly above about 51% (no sharp cut-off); inconclusive = no clear call, values can overlap the other calls; inactive = mostly below about 53%. Only a selection was taken, and actives are over-represented in it overall.

Target: Voltage-dependent N-type calcium channel subunit alpha-1B (Homo sapiens) (UniProt Q00975)
Assay: disruptors of CaV2.2 binding to Mint1 – biochemical, HTRF (AID 2073)
Details: HTRF protein-protein interaction, Mint1-CaV2.2, at 20 µM, stronger effect = higher value
[1] = measured here: average of repeat tests

Voltage-dependent N-type calcium channel subunit alpha-1B (Homo sapiens), sequence (Q00975 whole entry, looked up): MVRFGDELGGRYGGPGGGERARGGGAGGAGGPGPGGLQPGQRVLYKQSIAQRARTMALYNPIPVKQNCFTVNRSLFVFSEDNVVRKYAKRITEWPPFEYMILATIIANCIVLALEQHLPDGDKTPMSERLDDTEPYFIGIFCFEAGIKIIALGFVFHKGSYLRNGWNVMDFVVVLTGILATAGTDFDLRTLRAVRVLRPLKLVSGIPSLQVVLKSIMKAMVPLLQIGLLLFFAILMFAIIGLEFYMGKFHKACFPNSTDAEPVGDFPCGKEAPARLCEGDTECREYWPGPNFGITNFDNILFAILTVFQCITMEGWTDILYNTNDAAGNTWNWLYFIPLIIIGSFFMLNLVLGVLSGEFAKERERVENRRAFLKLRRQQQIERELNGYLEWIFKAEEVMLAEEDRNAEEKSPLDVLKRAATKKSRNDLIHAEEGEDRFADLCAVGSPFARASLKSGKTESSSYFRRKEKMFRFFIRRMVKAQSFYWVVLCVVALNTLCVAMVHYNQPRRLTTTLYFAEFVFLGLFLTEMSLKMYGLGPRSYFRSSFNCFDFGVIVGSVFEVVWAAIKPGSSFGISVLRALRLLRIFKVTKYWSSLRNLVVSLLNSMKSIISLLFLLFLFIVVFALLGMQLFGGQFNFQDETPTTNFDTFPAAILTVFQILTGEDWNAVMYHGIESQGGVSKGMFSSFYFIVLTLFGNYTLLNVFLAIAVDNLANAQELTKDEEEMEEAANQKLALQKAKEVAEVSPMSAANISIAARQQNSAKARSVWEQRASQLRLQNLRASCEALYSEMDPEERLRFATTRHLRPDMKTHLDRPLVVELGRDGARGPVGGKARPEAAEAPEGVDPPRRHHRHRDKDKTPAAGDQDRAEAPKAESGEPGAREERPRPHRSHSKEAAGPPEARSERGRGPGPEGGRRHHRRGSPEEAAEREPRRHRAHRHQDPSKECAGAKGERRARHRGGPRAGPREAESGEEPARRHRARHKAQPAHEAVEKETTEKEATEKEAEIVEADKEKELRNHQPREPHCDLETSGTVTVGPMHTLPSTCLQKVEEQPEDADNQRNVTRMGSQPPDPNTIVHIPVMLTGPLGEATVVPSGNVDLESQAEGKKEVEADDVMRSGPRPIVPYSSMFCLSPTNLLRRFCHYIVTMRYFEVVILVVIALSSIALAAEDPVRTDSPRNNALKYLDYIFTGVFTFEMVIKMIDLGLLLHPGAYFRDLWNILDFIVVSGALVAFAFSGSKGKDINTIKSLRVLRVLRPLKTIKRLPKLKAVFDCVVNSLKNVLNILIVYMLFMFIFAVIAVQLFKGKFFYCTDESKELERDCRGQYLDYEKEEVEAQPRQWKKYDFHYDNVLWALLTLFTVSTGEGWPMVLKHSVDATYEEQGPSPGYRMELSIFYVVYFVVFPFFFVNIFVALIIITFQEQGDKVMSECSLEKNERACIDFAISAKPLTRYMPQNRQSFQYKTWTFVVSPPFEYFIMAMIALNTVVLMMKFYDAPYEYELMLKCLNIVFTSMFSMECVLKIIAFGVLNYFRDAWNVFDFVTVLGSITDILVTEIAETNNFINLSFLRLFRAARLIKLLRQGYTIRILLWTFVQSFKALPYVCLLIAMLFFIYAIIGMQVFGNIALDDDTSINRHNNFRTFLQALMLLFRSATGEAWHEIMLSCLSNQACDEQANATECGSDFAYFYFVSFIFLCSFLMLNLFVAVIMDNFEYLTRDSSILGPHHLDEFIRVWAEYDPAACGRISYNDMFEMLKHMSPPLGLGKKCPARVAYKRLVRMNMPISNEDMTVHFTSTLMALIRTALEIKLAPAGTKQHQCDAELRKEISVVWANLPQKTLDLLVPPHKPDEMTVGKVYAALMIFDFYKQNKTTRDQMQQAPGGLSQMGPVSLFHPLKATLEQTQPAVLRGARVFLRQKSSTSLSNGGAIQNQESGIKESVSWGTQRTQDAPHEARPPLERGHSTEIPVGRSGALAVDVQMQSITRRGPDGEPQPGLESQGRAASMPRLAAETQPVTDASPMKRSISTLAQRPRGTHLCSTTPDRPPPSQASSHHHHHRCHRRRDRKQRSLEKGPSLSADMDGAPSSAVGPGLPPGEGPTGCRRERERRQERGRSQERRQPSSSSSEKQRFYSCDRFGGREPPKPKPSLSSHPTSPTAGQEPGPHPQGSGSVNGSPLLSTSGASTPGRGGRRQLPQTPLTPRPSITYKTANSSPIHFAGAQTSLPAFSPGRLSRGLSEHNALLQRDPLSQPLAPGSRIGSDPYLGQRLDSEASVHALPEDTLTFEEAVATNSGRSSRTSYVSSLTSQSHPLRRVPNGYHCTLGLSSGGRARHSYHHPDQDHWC

SMILES | inhibition | inhibition [1]
C=CCn1c(=NC(=O)c2cc(Cl)sc2Cl)sc2cc(S(N)(=O)=O)ccc21 | 27.4% (inactive) | 
COc1ccc(/C=C2\SC(=S)N(CCC(=O)NCCCN3CCOCC3)C2=O)cc1 | -10.7% (inactive) | 
CSCCC(NC(=O)OC(C)(C)C)C(=O)NC(C(=O)NC(CC(C)C)C(N)=O)C(C)C (stereo unspecified) | 15.6% (inactive) | 
O=C(Nc1ccccc1C(=O)O)c1ccc2c(c1)C(=O)N(c1cccc([N+](=O)[O-])c1)C2=O | 11.2% (inactive) | 
COc1ccc(N2C(=O)C(Cl)=C(N3CCCC3)C2=O)cc1 | 19.5% (inactive) | 
Cc1cc(C)c(NC(=O)CN2CCN(c3ccccn3)CC2)c(C)c1 | -1.2% (inactive) | 
CCCCP(=O)(CCCC)Cc1ccccc1 | -0.8% (inactive) | 
COc1ccc(/C=N/NC(=O)c2ccc(CN3C(=O)c4cccc5cccc3c45)cc2)cc1O | 71.7% (inactive) | 39.7%
CCCCCCCNC(=O)CC(NS(=O)(=O)c1ccc(NC(C)=O)cc1)C(C)C (stereo unspecified) | 1.5% (inactive) | 
O=C(Nc1cccc(NC(=O)c2sc3ccccc3c2Cl)c1)c1ccco1 | 12.7% (inactive) | 
Cc1cc(C)c2nc(-c3cccnc3)cc(C(=O)Nc3ccc(S(=O)(=O)Nc4onc(C)c4C)cc3)c2c1 | 31.4% (inactive) | 
O=C(COC(=O)c1ccc(NS(=O)(=O)c2cccs2)cc1)NCC1CCCO1 (stereo unspecified) | -3% (inactive) | 
COC(=O)c1c(C)oc(C)c1S(=O)(=O)N(Cc1ccccc1)C(C)C | -16.1% (inactive) | 
CC(=O)Nc1ccc2c(c1)nc1n2CCN(C2CCCCC2)C1 | 30.1% (inactive) | 
COc1ccc(N2CCN(C(=O)c3ccc4c(=O)n5c(nc4c3)CCCCC5)CC2)cc1 | -6.5% (inactive) | 
O=C(Nc1nc(-c2ccco2)c(-c2ccco2)s1)C1CCC1 | 58.1% (inactive) | 1.4%
COc1ccc(CNC(=O)COc2cc(=O)n(C)c3ccccc23)cc1 | 13.2% (inactive) | 
COc1ccc(N=C2NC(=O)/C(=C/c3ccco3)S2)cc1 | -14.1% (inactive) | 
O=C(Nc1nc2ccccc2s1)c1cccc(S(=O)(=O)N2CCc3ccccc32)c1 | 8.8% (inactive) | 
CCOC(=O)c1c(NC(=O)CN2CCN(C(=O)c3ccco3)CC2)sc(C(N)=O)c1C | 0% (inactive) | 
CC(C)(C)c1ccc(C(=O)N/N=C/c2ccc(OCCCF)cc2)cc1 | 21.6% (inactive) | 
COc1ccccc1OCC(=O)N/N=C/C=C/c1ccc([N+](=O)[O-])o1 | 54.5% (active) | 
COc1ccc(N2CSC3=C(C#N)C(c4ccc(OC)c(OC)c4)CC(=O)N3C2)c(OC)c1 (stereo unspecified) | 91.4% (active) | 

SMILES | inhibition | inhibition [1]
COc1ccc(-c2cc3c(=O)n(CC(=O)Nc4cccc(Cl)c4)ncn3n2)cc1 | 39.6% (inactive) | 
CCC(=O)N1CCc2cc(S(=O)(=O)CCC(=O)Nc3ccc(OC)c(OC)c3)ccc21 | 5.3% (inactive) | 
Cc1cc(=O)c2ccc(Cl)cc2[nH]1 | 0.7% (inactive) | 
COc1ccc(N(CC(=O)NCc2ccco2)S(C)(=O)=O)cc1 | 2.6% (inactive) | 
COc1ccc2[nH]c(=O)c(CN(Cc3ccco3)C(c3nnnn3Cc3ccccc3)C(C)C)cc2c1 (stereo unspecified) | 12.1% (inactive) | 
CCc1ccccc1NC(=O)COc1ccc(N2CC(C(N)=O)CC2=O)cc1 (stereo unspecified) | 11.4% (inactive) | 
Cc1cccc(/C=N/NC(=O)NC2CCCCC2)c1 | -3.7% (inactive) | 
Cc1ccc(N2C(=O)C3C4C=CC(CNC(=S)N5CCN(c6ccccc6)CC5)(O4)C3C2=O)cc1 (stereo unspecified) | 45.6% (inactive) | 
O=C(O)c1ccc(Cl)c2c1C1C=CCC1C(c1ccccn1)N2 (stereo unspecified) | 23.7% (inactive) | 
O=C1C(Cl)=C(NC(=O)c2ccccc2)C(=O)C(Cl)=C1NC(=O)c1ccccc1 | 81.8% (active) | 
Cc1cc(C2=NNC(=NC3CC3)SC2)c(C)n1Cc1ccco1 | 26.3% (inactive) | 
CC1=CCC2C(=O)N(c3ccc(C)cc3)C(=O)C2C1 (stereo unspecified) | 6.6% (inactive) | 
CN1CCN(S(=O)(=O)c2ccc(Cl)cc2)CC1 | 5.7% (inactive) | 
Cc1ccc(C(=O)c2ccccc2C(=O)OCC(=O)NC(C)(C)C)cc1 | -3.7% (inactive) | 
CCOc1ccc(N2C(=O)CN(C)C2=S)cc1 | -2% (inactive) | 
COc1ccc(C2CC(=O)N3CN(c4ccc(C)c(Cl)c4)CSC3=C2C#N)cc1 (stereo unspecified) | 80.8% (inactive) | 11.1%
COc1cc(/C=C(/C#N)c2nc(-c3cc4ccccc4oc3=O)cs2)cc([N+](=O)[O-])c1O | 80.7% (active) | 
O=C(c1ccc2nc(-c3ccco3)c(-c3ccco3)nc2c1)N1CCN(c2ccccc2)CC1 | 47.9% (inactive) | 
COc1ccc2nc3ccccc3nc2c1 | 23.5% (inactive) | 
Cc1nc(C)c(C(=O)Nc2ncc([N+](=O)[O-])s2)o1 | 33.7% (inactive) | 
COc1ccc(Nc2nc(-c3c(C)nc4ncccn34)cs2)cc1 | 55.6% (active) | 
O=C1CCC/C(=N/NC(=O)c2sc3ccccc3c2Cl)C1 | 8.3% (inactive) | 
C/C(=N\NC(=O)c1ccccc1Cl)c1ccccn1 | 16.3% (inactive) | 

SMILES | inhibition | inhibition [1]
Cc1cc(C)c2nc(-c3ccccn3)cc(C(=O)Nc3ccc(S(=O)(=O)Nc4onc(C)c4C)cc3)c2c1 | 51% (active) | 52.5%
N=C1S/C(=C\c2ccco2)C(=O)N1c1ccc2c(c1)OCO2 | 56% (active) | 
COc1cc(C2Nc3cccc4cccc(c34)N2)ccc1OC(C)=O | 74.4% (inactive) | -13.1%
Cc1c(Cl)cccc1NS(=O)(=O)c1ccc2c(c1)C1C=CCC1C(c1ccc(C(=O)O)cc1)N2 (stereo unspecified) | 61% (inactive) | 29.1%
COc1cc2c(cc1NC(=S)NC(=O)/C=C/c1ccc(OC)c(OC)c1)oc1ccccc12 | 14.5% (inactive) | 
CC(C(=O)O)N1C(=O)/C(=C/C=C/c2ccco2)SC1=S (stereo unspecified) | 77.7% (active) | 
Cc1ccc2cc(CN(C(=O)c3cccs3)c3ccccc3)c(=O)[nH]c2c1 | 4.6% (inactive) | 
O=[N+]([O-])c1cccc(CSc2nnc3ccccn23)c1 | 13.5% (inactive) | 
Cc1onc(-c2ccccc2)c1C(=O)OCC(=O)NCc1ccc(F)cc1 | -0.7% (inactive) | 
CCCSc1nc(N2CCOCC2)c2c(c1C#N)CC(C)(C)SC2 | 0.4% (inactive) | 
CCCn1c(C(C)Nc2nc(-c3ccc(Cl)c([N+](=O)[O-])c3)cs2)nc2cc(Cl)c(N3CCCCC3)cc21 (stereo unspecified) | 21% (inactive) | 
CCCN1C2=NCCN2c2ccccc21 | 2.5% (inactive) | 
CC(/C=N/NC(=O)c1cc(-c2ccc3ccccc3c2)n[nH]1)=C\c1ccco1 | 73.3% (active) | 
CC1(C)Cc2c(c(-c3ccco3)nc3sc4c(NCCCO)ncnc4c23)CO1 | 5.3% (inactive) | 
COc1ccc(-c2csc(NC(=O)CN3C(=O)CCC3=O)n2)c(OC)c1 | 6.5% (inactive) | 
COc1cc2ccccc2nn1 | 22.3% (inactive) | 
CC(C)(C)SCCNC(=O)CN1C(=O)c2cccc3cccc1c23 | 35.7% (inactive) | 
O=C(NNc1ccccc1)Nc1ccccc1F | -15.6% (inactive) | 
Cc1cc(C)cc(C(N)=Nc2cccc(C#N)c2)c1 | 4.9% (inactive) | 
NC1=NC(=Nc2ccc(Br)cc2)c2ccccc21 | -1.5% (inactive) | 
Cc1ccc(C(=O)Nc2ncc([N+](=O)[O-])s2)cc1 | 11.7% (inactive) | 
CC(=O)Nc1ccc(C(=O)Nc2ccc(S(=O)(=O)N3CCOCC3)cc2)cc1 | -1.1% (inactive) | 
O=C1CCCC(=NCc2ccco2)C1 | -7.5% (inactive) | 

SMILES | inhibition | inhibition [1]
Nc1c(C(=O)N/N=C/c2cccnc2)oc2nc(-c3ccco3)cc(-c3ccco3)c12 | 44.8% (inactive) | 
O=c1cc(O)c2sc(Nc3ccc(F)cc3)nc2[nH]1 | 63.2% (active) | 
COc1ccc(N2CSC3=C(C#N)C(c4cc(OC)ccc4OC)CC(=O)N3C2)c(OC)c1 (stereo unspecified) | 69.2% (active) | 
Cn1nnc2cc(NC(=O)N3CCN(c4ccccn4)CC3)ccc21 | -0.5% (inactive) | 
CCOC(=O)c1ccc(N2C(=O)c3n[nH]c(C)c3C2c2ccco2)cc1 (stereo unspecified) | -2.1% (inactive) | 
O=C(N/N=C/c1ccco1)c1cc(-c2ccc3ccccc3c2)n[nH]1 | 5.5% (inactive) | 
COc1ccc(CCN(C(=S)Nc2ccccc2)C2CC(=O)N(c3ccccc3)C2=O)cc1 (stereo unspecified) | 6.3% (inactive) | 
NNC(=O)c1oc2nc(-c3ccco3)cc(-c3ccco3)c2c1N | 59.1% (active) | 
O=C(Nc1ccc(S(=O)(=O)Nc2nccs2)cc1)c1ccc(N2C(=O)c3ccccc3C2=O)cc1 | 58.8% (active) | 
Cc1nn(CC(=O)N2CCC(N3CCCCC3)CC2)c(=O)c2c1sc1ccccc12 | 16.1% (inactive) | 
CN(CCOc1ccc(Cl)cc1)Cc1cccc(S(=O)(=O)N(C)C)c1 | -2.1% (inactive) | 
Cc1ccc(CSc2nnc(SCC(=O)N/N=C/c3c[nH]c4ccccc34)s2)cc1 | 59.7% (active) | 
CNC(=S)N(CCc1ccccc1)Cc1cc2cc(OC)c(OC)cc2[nH]c1=O | 65.8% (active) | 
COc1cc(OC)cc(C(=O)OCC(=O)NC(C)CCc2ccccc2)c1 (stereo unspecified) | 34.5% (inactive) | 
CN(Cc1ccccc1F)C(=O)c1ccccc1Sc1ccccc1C#N | -14.5% (inactive) | 
COC(=O)C1CCCN1S(=O)(=O)c1ccccc1NC(=O)c1cc(OC)c(OC)c(OC)c1 (stereo unspecified) | 12.9% (inactive) | 
Oc1ccc(N=C/C=C/c2cccc(Br)c2)cc1-c1nc2ccccc2s1 | 66.6% (inactive) | 5%
Oc1c(C=Nc2ccccc2)sc(=S)n1Cc1ccccc1 | -4.9% (inactive) | 
N#CC(C#N)=c1ccc2c(c1)N1C3=C(CCCC3)CC3CCCCC31N=2 (stereo unspecified) | -36.3% (inactive) | 
Nc1nc(O)c(N=Nc2ccc(S(N)(=O)=O)cc2)c(=O)[nH]1 | 50% (active) | 
